According to PubChem BioAssay (NCI):
This is part of a sample that, as a whole, favours compounds with a hit. Of some 83,000 tested, about 20% had one in any assay.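 Single-dose data. Exposure time 48 hours. Values below 10 considered active.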 Calls of active or inactive are those of the source.

Columns and labels:
Test in all cases: NCI-60 one-dose screen, 48 h (100 = growth as untreated, 0 = no growth, -100 = all killed)
Details in all cases: 10 µM
RPMI-8226 leukemia = system: RPMI-8226 leukemia
OVCAR-8 ovarian = system: OVCAR-8 ovarian
OVCAR-5 ovarian = system: OVCAR-5 ovarian
OVCAR-4 ovarian = system: OVCAR-4 ovarian
SK-OV-3 ovarian = system: SK-OV-3 ovarian
IGROV1 ovarian = system: IGROV1 ovarian
OVCAR-3 ovarian = system: OVCAR-3 ovarian
HS 578T breast = system: HS 578T breast
NCI/ADR-RES ovarian = system: NCI/ADR-RES ovarian
T-47D breast = system: T-47D breast
BT-549 breast = system: BT-549 breast
MDA-MB-435 melanoma = system: MDA-MB-435 melanoma
SW-620 colon = system: SW-620 colon
MCF7 breast = system: MCF7 breast
HCT-116 colon = system: HCT-116 colon
HCC-2998 colon = system: HCC-2998 colon
KM12 colon = system: KM12 colon

Measured: growth

CCCCCCN1CCN(Cc2ccc(N(CC)CC)cc2)C(=O)C1=O
inactive: OVCAR-8 ovarian 28.3% | OVCAR-5 ovarian 58.8% | OVCAR-4 ovarian 54.6% | SK-OV-3 ovarian 32.5% | IGROV1 ovarian 32.1% | HS 578T breast 20.6% | T-47D breast 25.5% | BT-549 breast 68.1% | SW-620 colon 24% | MCF7 breast 17.2% | HCT-116 colon 34.2% | HCC-2998 colon 52% | KM12 colon 28.5%
active: RPMI-8226 leukemia 4.35% | OVCAR-3 ovarian 5.54% | NCI/ADR-RES ovarian 0.986% | MDA-MB-435 melanoma -79.5%

COc1cc(-c2cc(C(=O)N3CCN(C(=O)c4ccccc4NCc4cccs4)CC3)nc3cc(-c4ccccc4)nn23)cc(OC)c1OC
active: OVCAR-3 ovarian 9.27% | MDA-MB-435 melanoma 6.28%
inactive: RPMI-8226 leukemia 75.2% | OVCAR-8 ovarian 90% | OVCAR-5 ovarian 86.6% | OVCAR-4 ovarian 89.4% | SK-OV-3 ovarian 86.7% | IGROV1 ovarian 36.6% | HS 578T breast 85.7% | NCI/ADR-RES ovarian 52.6% | T-47D breast 79.6% | BT-549 breast 83.8% | SW-620 colon 51% | MCF7 breast 23.6% | HCT-116 colon 55.9% | HCC-2998 colon 101% | KM12 colon 27.5%

COC(=O)C1(C)Cc2cc(OC(C)=O)c(OC(C)=O)cc2N1 (stereo not drawn)
inactive: RPMI-8226 leukemia 23.6% | OVCAR-8 ovarian 85.2% | OVCAR-5 ovarian 118% | OVCAR-4 ovarian 57.8% | SK-OV-3 ovarian 98.4% | IGROV1 ovarian 27.1% | OVCAR-3 ovarian 67.2% | HS 578T breast 88.7% | NCI/ADR-RES ovarian 80.6% | T-47D breast 42.6% | BT-549 breast 98.8% | MDA-MB-435 melanoma 73.9% | SW-620 colon 58.6% | MCF7 breast 51.7% | HCT-116 colon 35.1% | HCC-2998 colon 112% | KM12 colon 85.9%

COc1ccc(S(=O)(=O)Nc2c(/C=C\c3cc(OC)c(OC)c(OC)c3)ccc(OC)c2O)cc1
active: RPMI-8226 leukemia 7.59% | OVCAR-8 ovarian -0.813% | OVCAR-3 ovarian -8.9% | HS 578T breast -8.12% | NCI/ADR-RES ovarian -2.42% | MDA-MB-435 melanoma -39.4% | HCT-116 colon -6.66% | KM12 colon -4.97%
inactive: OVCAR-5 ovarian 29.5% | OVCAR-4 ovarian 53% | SK-OV-3 ovarian 18.5% | IGROV1 ovarian 33.2% | T-47D breast 82.2% | BT-549 breast 40.6% | SW-620 colon 23.4% | MCF7 breast 10.9% | HCC-2998 colon 13.3%

Cc1ccc(NC(=O)Nc2nc3ccccc3s2)cc1NC(=O)Nc1nc2ccccc2s1
inactive: RPMI-8226 leukemia 42.8% | OVCAR-8 ovarian 50.4% | OVCAR-5 ovarian 104% | OVCAR-4 ovarian 82.3% | SK-OV-3 ovarian 95.8% | IGROV1 ovarian 53.6% | OVCAR-3 ovarian 96.2% | HS 578T breast 77.3% | NCI/ADR-RES ovarian 91.7% | T-47D breast 80.6% | BT-549 breast 104% | MDA-MB-435 melanoma 97.1% | SW-620 colon 102% | MCF7 breast 64.6% | HCT-116 colon 84.9% | HCC-2998 colon 93.4% | KM12 colon 88.2%

CCN1CCN(c2nc3ccccc3c3c(=O)c4ccccc4sc23)CC1
inactive: RPMI-8226 leukemia 53.8% | OVCAR-8 ovarian 36.9% | OVCAR-5 ovarian 68.7% | OVCAR-4 ovarian 55.2% | SK-OV-3 ovarian 59.9% | IGROV1 ovarian 36.3% | OVCAR-3 ovarian 60.7% | HS 578T breast 52.6% | NCI/ADR-RES ovarian 37.8% | T-47D breast 54.5% | BT-549 breast 69% | MDA-MB-435 melanoma 47.9% | SW-620 colon 24% | MCF7 breast 28.3% | HCT-116 colon 27.5% | HCC-2998 colon 57.2% | KM12 colon 36.1%

O=C(Nc1ccncc1)C(=O)c1cn(S(=O)(=O)c2ccc(F)cc2)c2ccccc12
active: OVCAR-3 ovarian -21.9% | NCI/ADR-RES ovarian 2.06% | MDA-MB-435 melanoma -20.3%
inactive: RPMI-8226 leukemia 15.5% | OVCAR-8 ovarian 30% | OVCAR-5 ovarian 72.4% | OVCAR-4 ovarian 66.9% | SK-OV-3 ovarian 91.2% | IGROV1 ovarian 26.8% | HS 578T breast 50.4% | T-47D breast 52.5% | BT-549 breast 36.9% | SW-620 colon 12% | MCF7 breast 12.6% | HCT-116 colon 11.6% | HCC-2998 colon 61.6% | KM12 colon 18.1%

Cc1ccc(C)c(C(O)(c2cc(C)ccc2C)C2(O)CCCCC2)c1
inactive: RPMI-8226 leukemia 89.7% | OVCAR-8 ovarian 97.5% | OVCAR-5 ovarian 97.9% | OVCAR-4 ovarian 93% | SK-OV-3 ovarian 90.9% | IGROV1 ovarian 104% | OVCAR-3 ovarian 93.6% | HS 578T breast 94.1% | NCI/ADR-RES ovarian 94.8% | T-47D breast 72.5% | BT-549 breast 100% | MDA-MB-435 melanoma 105% | SW-620 colon 96.8% | MCF7 breast 97.6% | HCT-116 colon 90.5% | HCC-2998 colon 108% | KM12 colon 95.4%

CCCCCCc1cc(N=Nc2ccc(S(=O)(=O)Nc3cc(C)nc(C)n3)cc2)c(O)cc1O
inactive: RPMI-8226 leukemia 95.5% | OVCAR-8 ovarian 99.7% | OVCAR-5 ovarian 113% | OVCAR-4 ovarian 108% | SK-OV-3 ovarian 101% | IGROV1 ovarian 96.2% | OVCAR-3 ovarian 109% | HS 578T breast 110% | NCI/ADR-RES ovarian 99.9% | T-47D breast 93.9% | BT-549 breast 89.9% | MDA-MB-435 melanoma 100% | SW-620 colon 113% | MCF7 breast 92.7% | HCT-116 colon 86.3% | HCC-2998 colon 101% | KM12 colon 104%
